23 compounds from the supplement of paper PMC10037445 can be followed below.

In test [1] the test system is RAW-Dual. In words: NF-kB SEAP reporter activity, fold change vs agonist alone; higher = enhanced NF-kB activity. The essentials:
(§1)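 After 50 nL of library stock was delivered by pin tool to RAW-Dual macrophages (50,000 cells/well, DMEM, 384-well plates), a PRR agonist was added 1 h later and the plates were kept at 37 °C, 5% CO2. Twenty hours later, IRF was read from supernatant by QuantiLuc luminescence and NF-κB by QuantiBlue absorbance at 620 nm. Reporter activity is stated as fold change over agonist-alone wells. Wells with IncuCyte confluency under 70% of agonist controls in both mask sets were counted as cytotoxic.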

In test [2] the test system is RAW-Dual. In words: NF-kB SEAP reporter activity, fold change vs agonist alone; cytotoxicity flag (confluency mask): not cytotoxic; higher = enhanced NF-kB activity. The essentials: as §1
The subject of test [3] is RAW-Dual. In words: NF-kB SEAP reporter activity, fold change vs agonist alone; cytotoxicity flag (confluency mask): cytotoxic (confluency <70% of control); higher = enhanced NF-kB activity. The method, boiled down: as §1
Setting [4] is: library stock concentration (final ~1000-fold dilution): 10 mM, cytotoxicity flag (confluency mask): not cytotoxic, agonist: Imiquimod (TLR7) […].
[5] abbreviates: library stock concentration (final ~1000-fold dilution): 10 mM, cytotoxicity flag (confluency mask): not cytotoxic, agonist: MPLA (TLR4) […].
Where [6] appears, read: agonist: ODN 1826 (TLR9) 0.5 ug/mL.
The mark [7] stands for this setting: agonist: Pam2CSK4 (TLR2/6) 0.1 ug/mL.
Setting [8] is: agonist: Pam3CSK4 (TLR2/1) 0.1 ug/mL.
Where [9] appears, read: library stock concentration (final ~1000-fold dilution): 10 mM, cytotoxicity flag (confluency mask): cytotoxic (confluency <70% of control), agonist: Imiquimod (TLR7) […].
Setting [10] is: library stock concentration (final ~1000-fold dilution): 10 mM, cytotoxicity flag (confluency mask): cytotoxic (confluency <70% of control), agonist: MPLA (TLR4) […].

± gives the standard deviation of the averaged measurements. In all, about 2,900 compounds were measured (“NF-kB SEAP reporter activity, fold change vs agonist alone”: median about 0.99, highest 2% from about 2.6 on). Shown is part of a subset that was picked to be rich in the highest values.

For the compound `O=c1cc(-c2cccc3c2Sc2ccccc2S3)oc(N2CCOCC2)c1`, the “NF-kB SEAP reporter activity” value was 1.04 in the test on RAW-Dual [1] (setting [4]) and 2.17 in the test on RAW-Dual [1] (setting [5]).
Consider `CNC(=O)C(Cc1c[nH]c2ccccc12)NC(=O)C(CC(=O)NO)CC(C)C` (stereo not drawn) (library stock concentration (final ~1000-fold dilution): 10 mM), for which the “NF-kB SEAP reporter activity” value in the test with RAW-Dual [2] (agonist: LPS (TLR4) 0.1 ug/mL) worked out at 0.932; in the test with RAW-Dual [2] (setting [6]), 0.999; with RAW-Dual [2] (setting [7]), 1.03; in the test on RAW-Dual [2] (setting [8]), 1.01.
As for `CNC(=O)C(Cc1c[nH]c2ccccc12)NC(=O)C(CC(=O)NO)CC(C)C` (stereo not drawn), the “NF-kB SEAP reporter activity” value with RAW-Dual [1] (setting [4]) was 1.04; in the test with RAW-Dual [1] (setting [5]), 1.23.
As for `CN1C2CCCC1CC(NC(=O)c1nn(C)c3ccccc13)C2.Cl` (stereo not drawn) (library stock concentration (final ~1000-fold dilution): 10 mM water), the “NF-kB SEAP reporter activity” value in the test with RAW-Dual [2] (agonist: LPS (TLR4) 0.1 ug/mL) came to 1.2; in the test with RAW-Dual [2] (setting [6]) it was 1.06; in the test with RAW-Dual [2] (setting [7]), 1.04; in the test with RAW-Dual [2] (setting [8]) it was 1.11.
For `CN1C2CCCC1CC(NC(=O)c1nn(C)c3ccccc13)C2.Cl` (stereo not drawn), the “NF-kB SEAP reporter activity” value with RAW-Dual [1] (library stock concentration (final ~1000-fold dilution): 10 mM water, cytotoxicity flag (confluency mask): not cytotoxic, agonist: Imiquimod (TLR7) […]) was determined as 0.874; in the test on RAW-Dual [1] (library stock concentration (final ~1000-fold dilution): 10 mM water, cytotoxicity flag (confluency mask): not cytotoxic, agonist: MPLA (TLR4) […]), 1.
As for `CC1(C)CCC2(NC(=O)C(C)(F)F)CCC3(C)C(C(=O)C=C4C5(C)C=C(C#N)C(=O)C(C)(C)C5CCC43C)C2C1` (stereo not drawn), the entries for the “NF-kB SEAP reporter activity” value in the test with RAW-Dual [1] (setting [9]) and in the test with RAW-Dual [1] (setting [10]) were 0.14 ± 0.006 and 0.254 ± 0.0072, respectively.
Turning to `CC1(C)CCC2(NC(=O)C(C)(F)F)CCC3(C)C(C(=O)C=C4C5(C)C=C(C#N)C(=O)C(C)(C)C5CCC43C)C2C1` (stereo not drawn) (library stock concentration (final ~1000-fold dilution): 10 mM), the “NF-kB SEAP reporter activity” value in the test on RAW-Dual [3] (agonist: LPS (TLR4) 0.1 ug/mL) amounted to 0.358 ± 0.053; with RAW-Dual [3] (setting [6]) it was 0.173 ± 0.0087; in the test on RAW-Dual [3] (setting [7]), 0.0759 ± 0.018; in the test on RAW-Dual [3] (setting [8]), 0.163 ± 0.0017.
Turning to `C=CC(C)(/C=C/c1ccc(O)cc1)CCC=C(C)C` (stereo not drawn) (library stock concentration (final ~1000-fold dilution): 10 mM), the “NF-kB SEAP reporter activity” value in the test with RAW-Dual [2] (agonist: LPS (TLR4) 0.1 ug/mL) was 0.878; with RAW-Dual [2] (setting [6]), 1.02; in the test on RAW-Dual [2] (setting [7]) it was 0.934; in the test on RAW-Dual [2] (setting [8]), 1.16.
As to `C=CC(C)(/C=C/c1ccc(O)cc1)CCC=C(C)C` (stereo not drawn), the “NF-kB SEAP reporter activity” value with RAW-Dual [1] (setting [4]) is 1.1; with RAW-Dual [1] (setting [5]), 1.12.
Regarding `C=CCNC1=C2CC(C)CC(OC)C(O)C(C)/C=C(\C)C(OC(N)=O)C(OC)/C=C\C=C(/C)C(=O)NC(=CC1=O)C2=O` (stereo not drawn) (library stock concentration (final ~1000-fold dilution): 10 mM), the “NF-kB SEAP reporter activity” value in the test with RAW-Dual [3] (agonist: LPS (TLR4) 0.1 ug/mL) came out at 0.289; with RAW-Dual [3] (setting [6]), 0.221; in the test with RAW-Dual [3] (setting [7]) it was 0.0862; in the test on RAW-Dual [3] (setting [8]) it was 0.182.
In the case of `C=CCNC1=C2CC(C)CC(OC)C(O)C(C)/C=C(\C)C(OC(N)=O)C(OC)/C=C\C=C(/C)C(=O)NC(=CC1=O)C2=O` (stereo not drawn), the “NF-kB SEAP reporter activity” value turned out to be 0.313 with RAW-Dual [1] (setting [9]) and 0.516 in the test with RAW-Dual [1] (setting [10]).
For the compound `CN(C)CCCn1cc(C2=C(c3c[nH]c4ccccc34)C(=O)NC2=O)c2ccccc21`, the “NF-kB SEAP reporter activity” value stood at 1.13 in the test with RAW-Dual [1] (setting [9]) and 1.59 in the test with RAW-Dual [1] (setting [10]).
As for `CN(C)CCCn1cc(C2=C(c3c[nH]c4ccccc34)C(=O)NC2=O)c2ccccc21` (library stock concentration (final ~1000-fold dilution): 10 mM), the “NF-kB SEAP reporter activity” value came out at 0.346 in the test with RAW-Dual [3] (agonist: LPS (TLR4) 0.1 ug/mL), 0.491 in the test on RAW-Dual [3] (setting [6]), 0.833 in the test with RAW-Dual [3] (setting [7]) and 0.564 in the test on RAW-Dual [3] (setting [8]).
Consider `CN1CCN(c2nc(C3=C(c4c[nH]c5ccccc45)C(=O)NC3=O)c3ccccc3n2)CC1`, for which the “NF-kB SEAP reporter activity” value in the test on RAW-Dual [1] (setting [9]) was determined as 2.99; in the test with RAW-Dual [1] (setting [10]), 2.19.
With `COc1ccc2c(c1)c(C1=C(c3c[nH]c4ccccc34)C(=O)NC1=O)cn2CCCN(C)C`, the “NF-kB SEAP reporter activity” value came out at 2.44 in the test on RAW-Dual [1] (setting [9]) and 1.71 with RAW-Dual [1] (setting [10]).
As to `CN1CCN(c2nc(C3=C(c4c[nH]c5ccccc45)C(=O)NC3=O)c3ccccc3n2)CC1` (library stock concentration (final ~1000-fold dilution): 10 mM), the “NF-kB SEAP reporter activity” value is 2.03 in the test with RAW-Dual [3] (agonist: LPS (TLR4) 0.1 ug/mL), 1.29 in the test with RAW-Dual [3] (setting [6]), 1.84 in the test with RAW-Dual [3] (setting [7]) and 3.14 with RAW-Dual [3] (setting [8]).
In the same order, the values of `COc1ccc2c(c1)c(C1=C(c3c[nH]c4ccccc34)C(=O)NC1=O)cn2CCCN(C)C` (library stock concentration (final ~1000-fold dilution): 10 mM) are 1.23, 0.346, 1.25 and 1.82.
`Cc1ncc(NC(=O)c2cccc(C(F)(F)F)c2)cc1-c1cnc(OC2CCOCC2)c(N2CCOCC2)c1` (library stock concentration (final ~1000-fold dilution): 10 mM): the “NF-kB SEAP reporter activity” value in the test on RAW-Dual [2] (agonist: LPS (TLR4) 0.1 ug/mL) was determined as 1.31; with RAW-Dual [2] (setting [6]) it was 0.938; in the test on RAW-Dual [2] (setting [7]) it was 0.495; with RAW-Dual [2] (setting [8]), 0.711.
On to `Cc1ncc(NC(=O)c2cccc(C(F)(F)F)c2)cc1-c1cnc(OC2CCOCC2)c(N2CCOCC2)c1`, for which the “NF-kB SEAP reporter activity” value in the test with RAW-Dual [1] (setting [4]) came to 0.898; in the test on RAW-Dual [1] (setting [5]), 1.04.
Consider `Cc1cc(C)c2c(c1)C(N(Cc1cc(C(F)(F)F)cc(C(F)(F)F)c1)c1nnn(C)n1)CCCN2CC1CCC(C(=O)O)CC1` (stereo not drawn) (library stock concentration (final ~1000-fold dilution): 10 mM), for which the “NF-kB SEAP reporter activity” value worked out at 0.632 in the test with RAW-Dual [2] (agonist: LPS (TLR4) 0.1 ug/mL), 0.635 in the test with RAW-Dual [2] (setting [6]), 0.484 in the test on RAW-Dual [2] (setting [7]) and 0.444 in the test on RAW-Dual [2] (setting [8]).
Regarding `Cc1cc(C)c2c(c1)C(N(Cc1cc(C(F)(F)F)cc(C(F)(F)F)c1)c1nnn(C)n1)CCCN2CC1CCC(C(=O)O)CC1` (stereo not drawn), the “NF-kB SEAP reporter activity” value is 0.911 in the test with RAW-Dual [1] (setting [4]) and 1.14 with RAW-Dual [1] (setting [5]).
Turning to `CC(C)CC(NC(=O)C(NC(=O)c1cccc(-c2ccccc2)n1)C(C)O)B(O)O` (stereo not drawn) (library stock concentration (final ~1000-fold dilution): 10 mM), the “NF-kB SEAP reporter activity” value was 0.629 in the test on RAW-Dual [2] (agonist: LPS (TLR4) 0.1 ug/mL), 1.53 in the test with RAW-Dual [2] (setting [6]), 0.976 in the test on RAW-Dual [2] (setting [7]) and 0.594 with RAW-Dual [2] (setting [8]).
In the case of `CC(C)CC(NC(=O)C(NC(=O)c1cccc(-c2ccccc2)n1)C(C)O)B(O)O` (stereo not drawn), the “NF-kB SEAP reporter activity” value in the test with RAW-Dual [1] (setting [4]) is 2.29; in the test with RAW-Dual [1] (setting [5]) it was 0.997.
